Of roughly 8,800 targets only a part is listed; those with a hit were picked by preference. About 0.5% of all pairs of compound and target were hits.
Columns and labels:
Assay in all cases: log2 fold change, soluble protein after heating vs DMSO (PISA); higher = thermal stabilisation; K562 lysate, 10 uM; active = over 0.2 and 3.5 SD of the protein, either way, in both replicates (recomputed)
crizotinib = compound: C[C@@H](Oc1cc(-c2cnn(C3CCNCC3)c2)cnc1N)c1c(Cl)ccc(F)c1Cl [crizotinib]
How it was run: (§1)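 Soluble protein was defined as the supernatant remaining after 21,000xg for 90 min, following pooling of heated aliquots and adjustment to 0.5% NP-40 at 4°C. Before that, crude K562 extract at 1 mg/mL protein in PBS pH 7.4 with 1 mM MgCl2 was treated with 10 μM compound for 30 min and heated for 3 min across 48°C-58°C. Quantification used TMTpro 16plex LC-MS/MS with channel sums equalised, and values are log-two fold changes in thermal stability relative to solvent controls from duplicates.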

doramapimod = compound: Cc1ccc(-n2nc(C(C)(C)C)cc2NC(=O)Nc2ccc(OCCN3CCOCC3)c3ccccc23)cc1 [doramapimod]
How it was run: as §1

quisinostat = compound: Cn1cc(CNCC2CCN(c3ncc(C(=O)NO)cn3)CC2)c2ccccc21 [quisinostat]
How it was run: as §1

[1] = compound: NC(=O)Nc1cc(-c2cccc(F)c2)sc1C(=O)N[C@H]1CCCNC1
How it was run: as §1

pictilisib = compound: CS(=O)(=O)N1CCN(Cc2cc3nc(-c4cccc5[nH]ncc45)nc(N4CCOCC4)c3s2)CC1 [pictilisib]
How it was run: as §1

[2] = compound: C[C@H](C1=CC=C(C=C1)C(=O)NC2=C3C=CNC3=NC=C2)N
How it was run: as §1

gandotinib = compound: Cc1cc(Nc2cc(CN3CCOCC3)c3nc(C)c(Cc4ccc(Cl)cc4F)n3n2)n[nH]1 [gandotinib]
How it was run: as §1

tozasertib = compound: Cc1cc(Nc2cc(N3CCN(C)CC3)nc(Sc3ccc(NC(=O)C4CC4)cc3)n2)n[nH]1 [tozasertib]
How it was run: as §1

bafetinib = compound: Cc1ccc(NC(=O)c2ccc(CN3CC[C@H](N(C)C)C3)c(C(F)(F)F)c2)cc1Nc1nccc(-c2cncnc2)n1 [bafetinib]
How it was run: as §1

[3] = compound: Cc1cccc(CC(=O)N2CCc3c2ccc(-c2cn(C)c4ncnc(N)c24)c3F)n1
How it was run: as §1

[4] = compound: NC1(c2ccc(-c3nc4ccn5c(=O)[nH]nc5c4cc3-c3ccccc3)cc2)CCC1
How it was run: as §1

duvelisib = compound: C[C@H](Nc1ncnc2nc[nH]c12)c1cc2cccc(Cl)c2c(=O)n1-c1ccccc1 [duvelisib]
How it was run: as §1

dasatinib = compound: Cc1nc(Nc2ncc(C(=O)Nc3c(C)cccc3Cl)s2)cc(N2CCN(CCO)CC2)n1 [dasatinib]
How it was run: as §1

[5] = compound: Cn1cc(-c2ccc3c(c2)CCN3C(=O)Cc2cccc(C(F)(F)F)c2)c2c(N)ncnc21
How it was run: as §1

lapatinib = compound: CS(=O)(=O)CCNCc1ccc(-c2ccc3ncnc(Nc4ccc(OCc5cccc(F)c5)c(Cl)c4)c3c2)o1 [lapatinib]
How it was run: as §1

[6] = compound: NC(=O)c1cnc(N[C@@H]2CCCC[C@@H]2N)nc1Nc1cccc(-n2nccn2)c1
How it was run: as §1

Measured: log2 fold change

ZNF652 (UniProt Q9Y2D9)
Chain of UniProt Q9Y2D9 (Q9Y2D9 whole entry, looked up): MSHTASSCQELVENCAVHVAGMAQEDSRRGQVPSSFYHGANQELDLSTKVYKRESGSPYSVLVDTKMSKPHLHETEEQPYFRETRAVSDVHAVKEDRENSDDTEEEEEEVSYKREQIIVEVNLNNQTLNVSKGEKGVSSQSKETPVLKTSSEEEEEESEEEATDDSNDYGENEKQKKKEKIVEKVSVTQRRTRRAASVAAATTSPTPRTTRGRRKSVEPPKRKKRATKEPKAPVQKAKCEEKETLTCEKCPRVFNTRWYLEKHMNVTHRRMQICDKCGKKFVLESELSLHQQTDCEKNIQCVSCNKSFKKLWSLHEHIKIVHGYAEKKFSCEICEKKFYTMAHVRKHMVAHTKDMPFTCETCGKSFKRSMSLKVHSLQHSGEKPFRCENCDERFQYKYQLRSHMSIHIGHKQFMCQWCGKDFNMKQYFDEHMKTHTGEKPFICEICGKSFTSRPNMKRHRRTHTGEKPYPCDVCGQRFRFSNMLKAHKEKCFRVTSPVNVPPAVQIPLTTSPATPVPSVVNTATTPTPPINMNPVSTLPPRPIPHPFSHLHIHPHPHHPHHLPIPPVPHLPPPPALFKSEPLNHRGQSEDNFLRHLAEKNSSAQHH
inactive: crizotinib -0.007 | doramapimod 0 | quisinostat 0 | [1] -0.036

UTRN isoform 2 (UniProt P46939)
inactive: pictilisib 0.01 | [2] -0.009 | gandotinib 0.04 | tozasertib -0.077 | bafetinib -0.175 | [3] -0.018 | [4] 0.21

WAC isoform 5 (UniProt Q9BTA9)
Chain of UniProt Q9BTA9 (Q9BTA9 whole entry, looked up): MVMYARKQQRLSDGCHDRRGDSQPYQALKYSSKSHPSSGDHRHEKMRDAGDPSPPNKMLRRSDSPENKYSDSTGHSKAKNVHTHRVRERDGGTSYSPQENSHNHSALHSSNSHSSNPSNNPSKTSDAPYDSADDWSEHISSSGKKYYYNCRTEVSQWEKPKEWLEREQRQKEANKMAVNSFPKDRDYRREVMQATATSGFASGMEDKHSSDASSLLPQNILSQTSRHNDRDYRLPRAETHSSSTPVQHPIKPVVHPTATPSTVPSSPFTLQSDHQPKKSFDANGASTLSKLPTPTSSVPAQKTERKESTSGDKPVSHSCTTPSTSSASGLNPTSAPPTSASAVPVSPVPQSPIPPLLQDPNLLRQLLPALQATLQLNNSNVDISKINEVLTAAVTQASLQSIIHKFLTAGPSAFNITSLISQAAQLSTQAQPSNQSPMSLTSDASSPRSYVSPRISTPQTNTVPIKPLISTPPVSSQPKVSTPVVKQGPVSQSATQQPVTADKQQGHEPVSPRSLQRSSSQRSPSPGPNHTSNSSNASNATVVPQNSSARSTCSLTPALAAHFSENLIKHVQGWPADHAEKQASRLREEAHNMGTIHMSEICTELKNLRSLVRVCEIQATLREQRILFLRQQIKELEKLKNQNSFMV
inactive: duvelisib 0.226 | dasatinib -0.336 | [5] 0.254 | [4] -0.129

ZFYVE19 isoform 3 (UniProt Q96K21)
Chain of UniProt Q96K21 (Q96K21 whole entry, looked up): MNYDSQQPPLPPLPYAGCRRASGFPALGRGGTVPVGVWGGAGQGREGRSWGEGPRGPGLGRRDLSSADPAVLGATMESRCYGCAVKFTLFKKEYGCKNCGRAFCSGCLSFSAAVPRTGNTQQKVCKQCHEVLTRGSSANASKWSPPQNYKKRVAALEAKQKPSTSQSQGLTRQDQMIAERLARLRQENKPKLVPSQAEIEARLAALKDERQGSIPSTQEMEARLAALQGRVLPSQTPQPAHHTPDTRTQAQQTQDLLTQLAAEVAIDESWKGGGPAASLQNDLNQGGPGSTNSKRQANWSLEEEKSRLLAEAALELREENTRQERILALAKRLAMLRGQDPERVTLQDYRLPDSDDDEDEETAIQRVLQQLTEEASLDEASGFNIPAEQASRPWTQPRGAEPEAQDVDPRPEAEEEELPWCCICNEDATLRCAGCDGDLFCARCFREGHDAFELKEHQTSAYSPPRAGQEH
inactive: lapatinib 0.114 | pictilisib -0.02 | bafetinib -0.013 | [6] -0.002

ZSCAN26 (UniProt Q16670)
Chain of UniProt Q16670 (Q16670 whole entry, looked up): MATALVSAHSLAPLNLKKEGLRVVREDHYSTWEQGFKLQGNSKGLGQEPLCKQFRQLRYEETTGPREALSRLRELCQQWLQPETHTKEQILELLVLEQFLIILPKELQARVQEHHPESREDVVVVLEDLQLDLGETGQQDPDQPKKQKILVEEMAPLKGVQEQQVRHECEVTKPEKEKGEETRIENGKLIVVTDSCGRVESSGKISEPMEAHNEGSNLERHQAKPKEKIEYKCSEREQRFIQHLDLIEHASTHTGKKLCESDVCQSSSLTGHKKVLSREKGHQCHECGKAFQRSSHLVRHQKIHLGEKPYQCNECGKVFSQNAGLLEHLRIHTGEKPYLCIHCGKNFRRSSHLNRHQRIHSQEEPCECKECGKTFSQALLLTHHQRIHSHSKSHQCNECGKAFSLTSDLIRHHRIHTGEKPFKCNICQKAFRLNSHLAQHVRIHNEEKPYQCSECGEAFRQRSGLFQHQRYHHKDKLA
inactive: crizotinib -0.025 | doramapimod 0.102 | quisinostat 0.169 | [1] -0.093

ULK3 isoform 4 (UniProt Q6PHR2)
Chain of UniProt Q6PHR2 (Q6PHR2 whole entry, looked up): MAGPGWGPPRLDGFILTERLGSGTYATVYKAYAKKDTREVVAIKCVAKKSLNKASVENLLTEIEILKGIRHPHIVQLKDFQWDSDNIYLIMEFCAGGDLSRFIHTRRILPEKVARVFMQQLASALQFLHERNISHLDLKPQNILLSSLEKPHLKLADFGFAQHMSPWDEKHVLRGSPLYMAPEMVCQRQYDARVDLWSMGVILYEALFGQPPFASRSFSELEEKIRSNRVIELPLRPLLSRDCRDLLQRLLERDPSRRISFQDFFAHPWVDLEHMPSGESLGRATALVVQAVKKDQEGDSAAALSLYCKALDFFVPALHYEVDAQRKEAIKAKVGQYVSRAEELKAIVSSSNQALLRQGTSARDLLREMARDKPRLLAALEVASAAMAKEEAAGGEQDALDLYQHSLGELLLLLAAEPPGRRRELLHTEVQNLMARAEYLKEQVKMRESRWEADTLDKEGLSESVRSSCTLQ
inactive: lapatinib 0.059 | pictilisib -0.008 | crizotinib -0.088 | [2] 0.113 | duvelisib 0.065 | gandotinib -0.08 | tozasertib 0.059 | doramapimod -0.15 | bafetinib 0.041 | [3] 0.354 | dasatinib 0.035 | [5] -0.181 | quisinostat -0.11 | [1] 0.296 | [6] 0.133 | [4] -0.157

Source: the supplement of paper PMC10849652
